In all, about 5,500 compounds went through this assay and about 2,000 (36%) were called active. Not shown: some 18% with an inconclusive outcome. Cut-off read from the data, not from the text of the source: active = normalized growth mostly below about 0.91 (no sharp cut-off); inconclusive = no clear call, values can overlap the other calls; inactive = mostly above about 0.92. Some of the results follow.
Assay: chemical genetic growth profiling, strain panel (AID 1159580);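 note: tested at 20 µM; growth read once vehicle control cultures reached saturation at 30 °C; 1 = growth at the plate median or of vehicle wells; lower values mean less growth of the strain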
Details: S. cerevisiae deletion strains, growth OD

Measured: normalized growth

CC(C)(Oc1ccc(Cl)cc1)C(=O)O
inactive: locus YAL013W, strain DEP1, active compounds read low 1 | locus YAL021C, strain ccr4, active compounds read low 1.02 | locus YAL026C, strain drs2, active compounds read low 1.03 | locus YAL030W, strain snc1, active compounds read low 0.996 | locus YBL061C, strain skt5, active compounds read low 1.04 | locus YBR009C, strain hhf1, active compounds read low 0.988 | locus YBR021W, strain FUR4, active compounds read low 1.12 | locus YBR023C, strain chs3, active compounds read low 1.03 | locus YBR171W, strain sec66, active compounds read low 1.02 | locus YBR229C, strain ROT2, active compounds read low 0.998 | locus YBR231C, strain swc5, active compounds read low 0.997 | locus YBR279W, strain paf1, active compounds read low 1.02 | locus YCL011C, strain gbp2, active compounds read low 1 | locus YCL016C, strain dcc1, active compounds read low 1.03 | locus YCL029C, strain bik1, active compounds read low 0.956 | locus YCL069W, strain vba3, active compounds read low 1.01 | locus YCR088W, strain abp1, active compounds read low 1.01 | locus YDL005C, strain med2, active compounds read low 1.02 | locus YDL035C, strain GPR1, active compounds read low 0.997 | locus YDL040C, strain nat1, active compounds read low 0.996 | locus YDL074C, strain BRE1, active compounds read low 0.949 | locus YDL101C, strain DUN1, active compounds read low 0.986 | locus YDL134C, strain PPH21, active compounds read low 1 | locus YDL185W, strain tfp1, active compounds read low 0.938 | locus YDL192W, strain arf1, active compounds read low 0.981 | locus YDR001C, strain nth1, active compounds read low 1 | locus YDR069C, strain doa4, active compounds read low 1.01 | locus YDR101C, strain arx1, active compounds read low 0.979 | locus YDR137W, strain rgp1, active compounds read low 1.01 | locus YDR150W, strain NUM1, active compounds read low 0.995 | locus YDR159W, strain sac3, active compounds read low 0.949 | locus YDR162C, strain NBP2, active compounds read low 0.987 | locus YDR195W, strain ref2 0.979 | locus YDR297W, strain sur2, active compounds read low 0.99 | locus YDR318W, strain mcm21, active compounds read low 0.98 | locus YDR334W, strain swr1, active compounds read low 1 | locus YDR335W, strain msn5, active compounds read low 1.01 | locus YDR388W, active compounds read low 0.979 | locus YDR392W, strain spt3, active compounds read low 0.974 | locus YDR502C, strain sam2, active compounds read low 0.993 | locus YEL003W, strain gim4, active compounds read low 0.984 | locus YEL037C, strain rad23, active compounds read low 1.01 | locus YEL061C, strain CIN8 (second series), active compounds read low 1 | locus YEL061C, strain CIN8, active compounds read low 1 | locus YER015W, strain faa2, active compounds read low 1.01 | locus YER016W, strain bim1, active compounds read low 1.03 | locus YER110C, active compounds read low 0.983 | locus YER111C, strain swi4, active compounds read low 1.01 | locus YER155C, strain BEM2 (second series), active compounds read low 1.01 | locus YER155C, strain BEM2, active compounds read low 0.983 | locus YER167W, strain BCK2, active compounds read low 0.999 | locus YFR010W, strain ubp6, active compounds read low 0.976 | locus YGL078C, strain dbp3, active compounds read low 0.998 | locus YGL086W, strain mad1, active compounds read low 0.997 | locus YGL167C, strain pmr1, active compounds read low 1.01 | locus YGL173C, strain kem1, active compounds read low 0.982 | locus YGL227W, strain vid30, active compounds read low 0.993 | locus YGL240W, strain doc1, active compounds read low 1 | locus YGL248W, strain PDE1, active compounds read low 1 | locus YGL253W, strain hxk2, active compounds read low 1.01 | locus YGR078C, strain PAC10, active compounds read low 0.954 | locus YGR135W, strain pre9, active compounds read low 1.01 | locus YGR229C, strain SMI1, active compounds read low 1 | locus YGR252W, strain gcn5, active compounds read low 1.23 | locus YHR013C, strain ard1, active compounds read low 1.02 | locus YHR027C, strain rpn1, active compounds read low 1 | locus YHR030C, strain SLT2, active compounds read low 1 | locus YHR079C, strain IRE1 (second series), active compounds read low 0.964 | locus YHR094C, strain hxt1, active compounds read low 0.963 | locus YHR129C, strain ARP1, active compounds read low 0.988 | locus YHR142W, strain chs7, active compounds read low 1.04 | locus YHR200W, strain rpn10, active compounds read low 0.977 | locus YIL066C, strain RNR3, active compounds read low 0.99 | locus YIL073C, strain SPO22, active compounds read low 0.948 | locus YIL125W, strain kgd1, active compounds read low 0.98 | locus YIR030C, strain dcg1, active compounds read low 0.988 | locus YJL092W, strain hpr5, active compounds read low 1.02 | locus YJL095W, strain BCK1 (second series), active compounds read low 1.02 | locus YJL095W, strain BCK1, active compounds read low 0.976 | locus YJL115W, strain asf1, active compounds read low 1.01 | locus YJL129C, strain trk1, active compounds read low 1.03 | locus YJL134W, strain LCB3, active compounds read low 0.999 | locus YJL154C, strain vps35, active compounds read low 1.01 | locus YJL164C, strain tpk1, active compounds read low 0.993 | locus YJL166W, strain qcr8, active compounds read low 0.997 | locus YJL168C, strain set2, active compounds read low 0.976 | locus YJL187C, strain SWE1 (second series), active compounds read low 0.973 | locus YJR043C, strain POL32, active compounds read low 0.985
